Test results published in PubChem BioAssay AID1159580 (chemical genetic matrix, 2015).
Several values for one entry are separate records, joined by “and”; a condition that tells them apart may be missing. Equal values may be shown once. Hit rate of the full screen: of about 5,500 compounds, about 2,000 (36%) were called active. Inconclusive results (about 18%) are left out. Cut-off read from the data, not from the text of the source: active = normalized growth mostly below about 0.91 (no sharp cut-off); inconclusive = no clear call, values can overlap the other calls; inactive = mostly above about 0.92. This is one part of the list.

Experiment: chemical genetic growth profiling, strain panel (AID 1159580);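 note: tested at 20 µM; growth read once vehicle control cultures reached saturation at 30 °C; 1 = growth at the plate median or of vehicle wells; lower values mean less growth of the strain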
Settings: S. cerevisiae deletion strains, growth OD

Measured: normalized growth

O=C(O)CC[N+](=O)[O-]
inactive: locus YAL013W, strain DEP1, stronger effect = lower value 0.991 and 0.999 | locus YAL021C, strain ccr4, stronger effect = lower value 0.987 | locus YAL026C, strain drs2, stronger effect = lower value 1.01 | locus YAL030W, strain snc1, stronger effect = lower value 1 | locus YAL040C, strain CLN3, stronger effect = lower value 0.99 | locus YBL061C, strain skt5, stronger effect = lower value 1.01 | locus YBR009C, strain hhf1, stronger effect = lower value 1.01 | locus YBR021W, strain FUR4, stronger effect = lower value 1.12 | locus YBR023C, strain chs3, stronger effect = lower value 1.01 | locus YBR171W, strain sec66, stronger effect = lower value 1.01 | locus YBR229C, strain ROT2, stronger effect = lower value 1.01 | locus YBR231C, strain swc5, stronger effect = lower value 1.02 | locus YBR279W, strain paf1, stronger effect = lower value 0.999 | locus YCL011C, strain gbp2, stronger effect = lower value 1.02 | locus YCL016C, strain dcc1, stronger effect = lower value 1 | locus YCL029C, strain bik1, stronger effect = lower value 0.985 | locus YCL061C, strain MRC1 (second series), stronger effect = lower value 1 | locus YCL061C, strain MRC1, stronger effect = lower value 1 | locus YCL069W, strain vba3, stronger effect = lower value 0.996 | locus YCR088W, strain abp1, stronger effect = lower value 1 | locus YDL005C, strain med2, stronger effect = lower value 1 | locus YDL035C, strain GPR1, stronger effect = lower value 0.976 | locus YDL040C, strain nat1, stronger effect = lower value 0.988 | locus YDL074C, strain BRE1, stronger effect = lower value 0.999 | locus YDL101C, strain DUN1, stronger effect = lower value 0.998 | locus YDL134C, strain PPH21, stronger effect = lower value 0.997 | locus YDL185W, strain tfp1, stronger effect = lower value 0.962 | locus YDL192W, strain arf1, stronger effect = lower value 0.974 | locus YDR001C, strain nth1, stronger effect = lower value 0.993 | locus YDR069C, strain doa4, stronger effect = lower value 1.02 | locus YDR101C, strain arx1, stronger effect = lower value 0.986 | locus YDR137W, strain rgp1, stronger effect = lower value 0.999 | locus YDR150W, strain NUM1, stronger effect = lower value 0.972 and 1 | locus YDR159W, strain sac3, stronger effect = lower value 1.02 | locus YDR162C, strain NBP2, stronger effect = lower value 1.01 | locus YDR195W, strain ref2 0.977 | locus YDR297W, strain sur2, stronger effect = lower value 1.02 | locus YDR318W, strain mcm21, stronger effect = lower value 0.984 | locus YDR334W, strain swr1, stronger effect = lower value 1.01 | locus YDR335W, strain msn5, stronger effect = lower value 1 | locus YDR363W, strain ESC2, stronger effect = lower value 1.01 | locus YDR388W, stronger effect = lower value 0.993 | locus YDR392W, strain spt3, stronger effect = lower value 1.02 | locus YDR502C, strain sam2, stronger effect = lower value 0.988 | locus YEL003W, strain gim4, stronger effect = lower value 1.02 | locus YEL037C, strain rad23, stronger effect = lower value 1 | locus YEL061C, strain CIN8 (second series), stronger effect = lower value 1 | locus YEL061C, strain CIN8, stronger effect = lower value 0.994 | locus YER002W, strain NOP16, stronger effect = lower value 1.01 | locus YER015W, strain faa2, stronger effect = lower value 1 | locus YER016W, strain bim1, stronger effect = lower value 1.01 | locus YER110C, stronger effect = lower value 0.963 | locus YER111C, strain swi4, stronger effect = lower value 1.01 | locus YER155C, strain BEM2 (second series), stronger effect = lower value 1.03 | locus YER155C, strain BEM2, stronger effect = lower value 0.99 | locus YER167W, strain BCK2, stronger effect = lower value 0.988 | locus YFR010W, strain ubp6, stronger effect = lower value 1.01 | locus YGL078C, strain dbp3, stronger effect = lower value 0.979 | locus YGL086W, strain mad1, stronger effect = lower value 0.982 | locus YGL167C, strain pmr1, stronger effect = lower value 1.01 | locus YGL173C, strain kem1, stronger effect = lower value 1.02 | locus YGL227W, strain vid30, stronger effect = lower value 1 | locus YGL240W, strain doc1, stronger effect = lower value 1.04 | locus YGL248W, strain PDE1, stronger effect = lower value 1 | locus YGL253W, strain hxk2, stronger effect = lower value 1.01 | locus YGR078C, strain PAC10, stronger effect = lower value 0.986 | locus YGR135W, strain pre9, stronger effect = lower value 0.997 | locus YGR229C, strain SMI1, stronger effect = lower value 0.992 and 1 | locus YGR252W, strain gcn5, stronger effect = lower value 0.977 | locus YHR013C, strain ard1, stronger effect = lower value 0.997 | locus YHR027C, strain rpn1, stronger effect = lower value 0.997 | locus YHR030C, strain SLT2, stronger effect = lower value 0.983 and 0.976 | locus YHR079C, strain IRE1 (second series), stronger effect = lower value 0.996 | locus YHR079C, strain IRE1, stronger effect = lower value 0.976 | locus YHR094C, strain hxt1, stronger effect = lower value 0.978 | locus YHR129C, strain ARP1, stronger effect = lower value 0.986 | locus YHR142W, strain chs7, stronger effect = lower value 1.02 | locus YHR200W, strain rpn10, stronger effect = lower value 0.973 | locus YIL066C, strain RNR3, stronger effect = lower value 0.981 | locus YIL073C, strain SPO22, stronger effect = lower value 0.934 | locus YIL125W, strain kgd1, stronger effect = lower value 0.984 | locus YIR030C, strain dcg1, stronger effect = lower value 0.986 | locus YJL092W, strain hpr5, stronger effect = lower value 1 | locus YJL095W, strain BCK1 (second series), stronger effect = lower value 1.01 | locus YJL095W, strain BCK1, stronger effect = lower value 1 and 1.01 | locus YJL115W, strain asf1, stronger effect = lower value 0.997 | locus YJL129C, strain trk1, stronger effect = lower value 1.01 | locus YJL134W, strain LCB3, stronger effect = lower value 0.991 | locus YJL154C, strain vps35, stronger effect = lower value 0.996 | locus YJL164C, strain tpk1, stronger effect = lower value 0.993 | locus YJL166W, strain qcr8, stronger effect = lower value 1.02 | locus YJL168C, strain set2, stronger effect = lower value 0.99 | locus YJL187C, strain SWE1 (second series), stronger effect = lower value 0.982 | locus YJL187C, strain SWE1, stronger effect = lower value 1.01 | locus YJR043C, strain POL32, stronger effect = lower value 0.98 | locus YJR066W, strain TOR1, stronger effect = lower value 0.935
